The structures appear in SMILES notation.

The experiment deals with Follistatin-related protein 3 (Homo sapiens) (UniProt O95633). The experiment in a line: FSTL3 binders on small-molecule microarrays, primary screen, biochemical, small-molecule microarray, 635 nm fluorescence (AID 1105).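 Note: score merges emission near 667 nm and signal to noise per printed spot across three slides.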 The following applies: FSTL3 binding, higher = more signal.
Sequence of Follistatin-related protein 3 (Homo sapiens) (O95633 whole entry, looked up): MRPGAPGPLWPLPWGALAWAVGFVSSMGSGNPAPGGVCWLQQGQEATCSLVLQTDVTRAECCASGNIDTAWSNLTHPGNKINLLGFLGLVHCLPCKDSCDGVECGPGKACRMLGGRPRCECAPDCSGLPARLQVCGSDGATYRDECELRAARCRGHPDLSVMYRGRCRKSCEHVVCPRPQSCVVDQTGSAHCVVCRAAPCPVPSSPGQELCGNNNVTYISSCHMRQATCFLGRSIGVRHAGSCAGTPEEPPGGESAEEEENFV
`C=C(CCCC)C(=O)CC[C@@H](OC(=O)c1ccccc1-c1ccccc1C(=O)O)c1ccc(CO)o1` gave a composite z-score of 0.818.
To `O=C1c2ccccc2[C@](Cc2ccccc2I)(C(=O)O)[C@H](c2ccc(CO)cc2)N1Cc1ccccc1C(F)(F)F` belongs 0.19; to `O[C@@H](Cc1ccccc1)[C@@H](/C=C/c1ccccc1)NCc1ccccc1Br`, -2.06.
To `O=C(NCc1ccccc1)[C@@H]1c2ccccc2C(=O)N(Cc2cc(F)cc(C(F)(F)F)c2)[C@H]1c1ccc(CO)cc1` belongs 0.588.
To `CCCCN1CC=CC23O[C@@H]4/C=C\CCCOC(=O)C4[C@H]2C(=O)N(C(C)CO)[C@@H]3C1=O` (stereo partly specified) belongs -0.43; to `CC(C)C(CO)N1C(=O)[C@@H]2[C@H]3C(=O)OCC=C[C@H]3OC23C=CCN(c2ccc4ccccc4c2)C(=O)[C@@H]13` (stereo partly specified), -1.3.
In the case of `C=C(/C(=C/C[C@@H](OC(=O)c1ccncc1)c1ccc(CO)o1)c1cc(C(=O)OC)ccc1OC)C(C)C`, the composite z-score came out at 1.13.
Molecule `C=CC[C@@]1(C(=O)OC)N=C(c2ccc(OCCCO)cc2)O[C@@H]1c1ccccc1CN=[N+]=[N-]` registered a composite z-score of 0.201.
`[N-]=[N+]=Nc1ccccc1[C@H]1OC(c2ccc(OCCCO)cc2)=N[C@@]1(CCS(=O)(=O)c1ccccc1)C(=O)N1CCOCC1` showed a composite z-score of 0.924.
In turn, `C=CCN1C(=O)[C@@]2(O[C@@H](CCO)[C@H]([Si](C)(C)c3ccc(OC)cc3)[C@H]2C)c2cc(N3C(=O)COc4ccccc43)ccc21` returned a composite z-score of 0.193.
For `CCCC[C@H]1OB(O)C[C@H]2C1=C(COc1ccccc1)C[C@H]1C(=O)N(Cc3ccccc3)C(=O)[C@H]12` the value was 0.581.

The values are drawn from PubChem BioAssay.
